The results in this text go back to PubChem BioAssay (NCI).

Assay [1] in a line: NCI Yeast Anticancer Drug Screen. Data for the rad50 strain (AID 155).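 Note: 0% = growth of vehicle-only cultures of the same strain.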 Conditions: S. cerevisiae rad50 strain growth inhibition, stronger effect = higher value. An outline of the steps:
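Readout: growth inhibition relative to vehicle-treated cultures. Compound exposure was carried out in a genetically defined yeast strain deficient in DNA damage repair.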

The nature of assay [2]: NCI Yeast Anticancer Drug Screen. Data for the mec2-1 strain (AID 157). The note with it: S. cerevisiae mec2-1 strain, stronger effect = higher value. A digest of the protocol: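 Each compound was tested on mec2-1 yeast, a strain altered in DNA damage repair or cell cycle control. Growth inhibition is reported relative to vehicle.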
A short description of assay [3]: NCI Yeast Anticancer Drug Screen. Data for the sgs1 mgt1 strain (AID 161).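 Note: 0% = growth of cultures given vehicle only.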 Conditions: S. cerevisiae sgs1 mgt1 strain, stronger effect = higher value. An outline of the steps:
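Test agents were incubated with a DNA-repair-mutant yeast strain. Growth was then read and compared against vehicle-treated controls.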

The nature of assay [4]: NCI Yeast Anticancer Drug Screen. Data for the cln2 rad14 strain (AID 165).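 Note: 0% = growth equal to vehicle treated cultures.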 Conditions: S. cerevisiae cln2 rad14 strain, stronger effect = higher value. A digest of the protocol:
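Test compounds were added to cln2 rad14 yeast cultures; inhibition of growth was then determined by comparison with vehicle treatment.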

A short description of assay [5]: NCI Yeast Anticancer Drug Screen. Data for the bub3 strain (AID 167). The note with it: S. cerevisiae bub3 mutant strain, stronger effect = higher value. A digest of the protocol: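 Readout: yeast growth inhibition, expressed relative to vehicle-only wells. The test organism is a mutant strain from a panel with lesions in DNA repair or checkpoint genes.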
Assay [6] in a line: NCI Yeast Anticancer Drug Screen. Data for the mlh1 rad18 strain (AID 175). The note with it: S. cerevisiae mlh1 rad18 strain growth inhibition, stronger effect = higher value. An outline of the steps:
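Inhibition values reflect reduced growth of mutant yeast versus vehicle-treated controls following compound exposure; the mutations affect DNA damage repair.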

Where [7] appears, read: at 5.0 µM (retest, dose inferred, filed as 0.5).
Setting [8] is: at 50.0 µM (retest, dose inferred, filed as 5.0).

Compounds without any hit were thinned out: in the full panel of roughly 79,000, 15% have a hit. Unmarked numbers belong to inactive results. Calls of active or inactive are those of the source. Cut-off read from the data, not from the text of the source: active = growth inhibition above about 70%; inactive = the rest.

As for `COc1cc(C2SC(N)=Nc3c2c(C)nn3C(=O)c2ccccc2O)cc(OC)c1OC` (configuration not stated), the growth inhibition was -1% in assay [1] (setting [7]); 80% (active) in assay [1] (setting [8]); 52.5% in assay [1] (at 50.0 µM); -10% in assay [2] (setting [7]); 71% (active) in assay [2] (setting [8]); 39.9% in assay [2] (at 50.0 µM). The growth inhibition in assay [3] (setting [7]) was -5%; in assay [3] (setting [8]) it was 75% (active); in assay [3] (at 50.0 µM), 79.8% (active); in assay [4] (setting [7]) it was 3%; in assay [4] (setting [8]) it was 25%; in assay [4] (at 50.0 µM), 56.4%. Also, the growth inhibition in assay [5] (setting [7]) was -1%; in assay [5] (setting [8]), 70% (active); in assay [5] (at 50.0 µM), 79.1% (active); in assay [6] (setting [7]), 6%; in assay [6] (setting [8]), 86% (active); in assay [6] (at 50.0 µM), 50.2%.
As to `NNCc1cc(Cl)c2cccnc2c1O`, the growth inhibition in assay [1] (setting [7]) was 18%; in assay [1] (setting [8]) it was 96% (active); in assay [1] (at 50.0 µM), 98.8% (active); in assay [2] (setting [7]) it was 6%; in assay [2] (setting [8]) it was 99% (active); in assay [2] (at 50.0 µM), 98.8% (active). Also, the growth inhibition in assay [3] (setting [7]) is 7%; in assay [3] (setting [8]), 98% (active); in assay [3] (at 50.0 µM), 98.5% (active); in assay [4] (setting [7]), -8%; in assay [4] (setting [8]) it was 98% (active); in assay [4] (at 50.0 µM), 97.5% (active). Also, the growth inhibition was -1% in assay [5] (setting [7]); 98% (active) in assay [5] (setting [8]); 99% (active) in assay [5] (at 50.0 µM); 9% in assay [6] (setting [7]); 98% (active) in assay [6] (setting [8]); 98.7% (active) in assay [6] (at 50.0 µM).
On to `CC(=O)OC1C(C)OC(OC(=O)C2CCC3C(C2)OC2(CC(OC(=O)/C=C/c4ccccc4)C(C)CO2)C32CO2)C(OC2OC(C)C(O)C(OC(C)=O)C2O)C1O` (configuration not stated), for which the growth inhibition is 34% in assay [1] (setting [7]); 97% (active) in assay [1] (setting [8]); 87.9% (active) in assay [1] (at 50.0 µM); 36% in assay [2] (setting [7]); 99% (active) in assay [2] (setting [8]); 92% (active) in assay [2] (at 50.0 µM). The growth inhibition in assay [3] (setting [7]) is 30%; in assay [3] (setting [8]) it was 99% (active); in assay [3] (at 50.0 µM) it was 91.5% (active); in assay [4] (setting [7]), 45%; in assay [4] (setting [8]), 96% (active); in assay [4] (at 50.0 µM), 88.1% (active). For the same molecule, the growth inhibition was 31% in assay [5] (setting [7]); 99% (active) in assay [5] (setting [8]); 90.2% (active) in assay [5] (at 50.0 µM); 31% in assay [6] (setting [7]); 97% (active) in assay [6] (setting [8]); 85.2% (active) in assay [6] (at 50.0 µM).
For the molecule `NC1CCCCC1N.O=S(=O)([O-])CCCN1CCN(CCO)CC1.O=S(=O)([O-])CCCN1CCN(CCO)CC1.[Pt+4]`, the growth inhibition was 8% in assay [1] (setting [7]); 98% (active) in assay [1] (setting [8]); -8.45% in assay [1] (at 50.0 µM); 8% in assay [2] (setting [7]); 99% (active) in assay [2] (setting [8]); -9.95% in assay [2] (at 50.0 µM). Moreover, the growth inhibition was 12% in assay [3] (setting [7]); 98% (active) in assay [3] (setting [8]); 23.1% in assay [3] (at 50.0 µM); 44% in assay [4] (setting [7]); 66% in assay [4] (setting [8]); -15.8% in assay [4] (at 50.0 µM). The growth inhibition in assay [5] (setting [7]) was -24%; in assay [5] (setting [8]), 97% (active); in assay [5] (at 50.0 µM), -2.7%; in assay [6] (setting [7]) it was 16%; in assay [6] (setting [8]), 98% (active); in assay [6] (at 50.0 µM), 24.4%.
As to `Brc1ccc(C2SCc3nc4ccccc4n32)cc1` (configuration not stated), the growth inhibition was 2% in assay [1] (setting [7]); 89% (active) in assay [1] (setting [8]); 74.5% (active) in assay [1] (at 50.0 µM); 7% in assay [2] (setting [7]); 51% in assay [2] (setting [8]); 24.8% in assay [2] (at 50.0 µM). Further, the growth inhibition is 12% in assay [3] (setting [7]); 57% in assay [3] (setting [8]); 96.1% (active) in assay [3] (at 50.0 µM); -10% in assay [4] (setting [7]); 37% in assay [4] (setting [8]); 56.6% in assay [4] (at 50.0 µM). For the same molecule, the growth inhibition in assay [5] (setting [7]) was -2%; in assay [5] (setting [8]), 88% (active); in assay [5] (at 50.0 µM), 92.3% (active); in assay [6] (setting [7]) it was -2%; in assay [6] (setting [8]), 54%; in assay [6] (at 50.0 µM), 78.7% (active).
Take `Cn1cnc([N+](=O)[O-])c1Sc1nc2cccnc2s1`: the growth inhibition in assay [1] (setting [7]) was 45%; in assay [1] (setting [8]), 80% (active); in assay [1] (at 50.0 µM), 79.5% (active); in assay [2] (setting [7]), 34%; in assay [2] (setting [8]) it was 77% (active); in assay [2] (at 50.0 µM) it was 77.1% (active). Moreover, the growth inhibition in assay [3] (setting [7]) is 40%; in assay [3] (setting [8]), 59%; in assay [3] (at 50.0 µM) it was 67.8%; in assay [4] (setting [7]), 29%; in assay [4] (setting [8]), 44%; in assay [4] (at 50.0 µM), 52%. Also, the growth inhibition in assay [5] (setting [7]) is 38%; in assay [5] (setting [8]) it was 68%; in assay [5] (at 50.0 µM) it was 71.8% (active); in assay [6] (setting [7]), 54%; in assay [6] (setting [8]), 90% (active); in assay [6] (at 50.0 µM) it was 75.6% (active).
As for `CCc1ccc(-c2ccccc2)cc1`, the growth inhibition in assay [1] (setting [7]) was 1%; in assay [1] (setting [8]), 1%; in assay [1] (at 50.0 µM), 9.45%; in assay [2] (setting [7]) it was -1%; in assay [2] (setting [8]), 6%; in assay [2] (at 50.0 µM), -2.95%. Also, the growth inhibition in assay [3] (setting [7]) is -1%; in assay [3] (setting [8]), -2%; in assay [3] (at 50.0 µM), -3.9%; in assay [4] (setting [7]) it was -7%; in assay [4] (setting [8]), 6%; in assay [4] (at 50.0 µM), 76.9% (active). For the same molecule, the growth inhibition in assay [5] (setting [7]) is 9%; in assay [5] (setting [8]) it was 10%; in assay [5] (at 50.0 µM), 9.05%; in assay [6] (setting [7]), 0%; in assay [6] (setting [8]), 4%; in assay [6] (at 50.0 µM) it was 8.75%.
Consider `COC(=O)C12CCC(=O)C(C)=C1CCC(OC)(OC)C2` (configuration not stated), for which the growth inhibition is -5% in assay [1] (setting [7]); 4% in assay [1] (setting [8]); 95.2% (active) in assay [1] (at 50.0 µM); -10% in assay [2] (setting [7]); 6% in assay [2] (setting [8]); 16.9% in assay [2] (at 50.0 µM). In addition, the growth inhibition in assay [3] (setting [7]) is 7%; in assay [3] (setting [8]) it was 17%; in assay [3] (at 50.0 µM), 66.5%; in assay [4] (setting [7]), -2%; in assay [4] (setting [8]), -7%; in assay [4] (at 50.0 µM), -1%. Further, the growth inhibition in assay [5] (setting [7]) was -2%; in assay [5] (setting [8]) it was -3%; in assay [5] (at 50.0 µM), 61.8%; in assay [6] (setting [7]), 10%; in assay [6] (setting [8]) it was 11%; in assay [6] (at 50.0 µM), 82.3% (active).
Consider `O=[N+]([O-])/C(C(Cl)=C(Cl)Cl)=C(/Sc1ccccc1)N1CCOCC1`, for which the growth inhibition in assay [1] (setting [7]) is 5%; in assay [1] (setting [8]), 99% (active); in assay [1] (at 50.0 µM), 88.2% (active); in assay [2] (setting [7]) it was 2%; in assay [2] (setting [8]), 99% (active); in assay [2] (at 50.0 µM), 91.8% (active). In addition, the growth inhibition in assay [3] (setting [7]) is -4%; in assay [3] (setting [8]), 99% (active); in assay [3] (at 50.0 µM), 85.8% (active); in assay [4] (setting [7]), -7%; in assay [4] (setting [8]) it was 99% (active); in assay [4] (at 50.0 µM) it was 89.2% (active). Further, the growth inhibition is -20% in assay [5] (setting [7]); 99% (active) in assay [5] (setting [8]); 89.5% (active) in assay [5] (at 50.0 µM); 15% in assay [6] (setting [7]); 98% (active) in assay [6] (setting [8]); 83.2% (active) in assay [6] (at 50.0 µM).
